According to PubChem BioAssay (NCATS):
“And” between values parts separate entries of the source, which are not always exact repeats. Equal entries are not always repeated. Values without a mark were called inactive. Inconclusive results are not listed. The source made the active and inactive calls. Unless noted, the call rests on the fitted dose curve; in most records, active means well fitted curve in the direction sought with a large enough effect; inconclusive means small, poorly fitted or top-dose-only effect, or another doubt; inactive means no such curve, though single readings can be large; an effect the other way counts as inactive or inconclusive.

Tests used:
[1] = qHTS assay for environmental chemicals that activate the Aryl hydrocarbon Receptor (AhR) signaling pathway (AID 651777); details: 1A2-DRE human hepatoma cells, luciferase, 24 h; activation: stronger effect = higher value; further: nearly all actives have a fitted effect of over 15% in size; further: potency means the concentration at half of the fitted maximal effect; on activation: % of control where 0% means no effect
Summary of the method: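 AhR activation is scored as a rise in luciferase from a stable DRE–CYP1A2 promoter construct in human hepatoma cells. Treatment lasts 24 hr at 37 C; detection uses One-Glo after 30 min at room temperature.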

[2] = target: Peroxisome proliferator-activated receptor alpha (Homo sapiens) (UniProt Q07869); assay: qHTS assay for small molecule agonists of the peroxisome proliferator-activated receptor alpha (PPARalpha) signaling pathway (AID 651778); details: PathHunter PPARalpha complementation, chemiluminescence, 6 h; max response: stronger effect = higher value; further: % of control where 0% means no effect
Summary of the method: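 Chemiluminescence from complemented enzyme reported PPARalpha activation in cells after 6 hr of compound treatment at 37 C. The detection reagent was incubated for 60 min at room temperature, and compounds were scored as agonists.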

[3] = qHTS assay for small molecule agonists of the antioxidant response element (ARE) signaling pathway measured by Nrf2-dependant transcriptional activity (AID 720636; active means well fitted curve in the direction sought with a large enough effect in the repeat runs; an effect the other way counts as inactive or inconclusive;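 further: HepG2 cells with an ARE-driven luciferase reporter; % of control where 0% means no effect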)
Summary of the method: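 First, ARE-luc HepG2 cells attached for 6 hr at 37 C in 1% dialyzed FBS medium. Next, compound or DMSO was added and incubated 16 hr. Finally, ONE-Glo reagent was added and luminescence measured after 30 min.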

[4] = qHTS assay for small molecule antagonists of the retinoid-related orphan receptor gamma (ROR-gamma) signaling pathway - cell viability counter screen (AID 720652; active means well fitted curve in the direction sought with a large enough effect in the repeat runs; an effect the other way counts as inactive or inconclusive;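 further: CHO reporter cells with doxycycline-induced ROR-gamma expression; series mostly up to about 92 µM; compound exposure lasted 16 hr before ATP read; on the % scale 0 is the no-effect control and ±100 the full control effect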)
Summary of the method: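 Cytotoxicity counter screen: intracellular ATP (CellTiter-Glo luminescence) measured in the doxycycline-induced CHO RORE-luciferase reporter line after 16 hr compound exposure at 37 C, 5% CO2.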

[5] = qHTS assay for small molecule agonists of the antioxidant response element (ARE) signaling pathway measured by Nrf2-dependant transcriptional activity - cell viability counter screen (AID 720653; active means well fitted curve in the direction sought with a large enough effect in the repeat runs; an effect the other way counts as inactive or inconclusive; further: on the % scale 0 is the no-effect control and ±100 the full control effect); details: ARE-bla HepG2 viability, CellTiter-Glo ATP luminescence, 16 h; max response: stronger effect = lower value
Summary of the method: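 Cytotoxicity counter screen: intracellular ATP quantified by CellTiter-Glo luminescence in the same ARE-bla HepG2 plates, after 16 h compound exposure and a 2 h beta-lactamase substrate step.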

[6] = qHTS Assay for Identifying Gametocytocidal Compounds (AID 743244);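 further: on the % scale 0 is the no-effect control and ±100 the full control effect; actives lower the fluorescent signal which means gametocytes are killed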; details: P. falciparum 3D7 stage III-V gametocytes, alamarBlue, 72 h; max response: stronger effect = lower value
Summary of the method: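 Fluorescence at Ex 525/Em 598 nm, recorded 24 h after alamarBlue addition, reports residual metabolic activity of 3D7 gametocytes (stages III–V) following 72 h compound exposure at 37 °C, 5% CO2.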

[7] = qHTS assay for cell viability of HEK293 cells (AID 743288); details: ATP luminescence (CellTiter-Glo), 18 h; max response: stronger effect = lower value; further: on the % scale 0 is the no-effect control and ±100 the full control effect; nearly all actives have a fitted effect of over 50% in size
Summary of the method: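 After 18 h compound exposure at 37 C, parental HEK293 cells (2,000/well) are lysed with CellTiter-Glo and luminescence is read following 30 min at room temperature.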

[8] = qHTS assay for cell viability of the p53RE-bla HCT-116 cell line (AID 743292); further: on the % scale 0 is the no-effect control and ±100 the full control effect; nearly all actives have a fitted effect of over 55% in size
Summary of the method: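 Quantitative high-throughput format: compounds in DMSO were pinned onto p53RE-bla HCT-116 cells (4,000/well) and incubated 16 h at 37 C. Total intracellular ATP, read by CellTiter-Glo luminescence, reflects viable cell number.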

[9] = target: Nuclear receptor ROR-gamma (Homo sapiens) (UniProt P51449); assay: qHTS assay for small molecule antagonists of the retinoid-related orphan receptor gamma (ROR-gamma) signaling pathway (AID 651802);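 further: CHO cells with doxycycline-induced ROR-gamma expression; luciferase reporter luminescence driven by ROR response element; series mostly up to about 92 µM; on the % scale 0 is the no-effect control and ±100 the full control effect; nearly all actives have a fitted effect of over 60% in size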
Summary of the method: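 Luminescence (One-Glo, 30 min RT) measured 16 h after compound addition and doxycycline induction at 37C. Reporter: RORE-luciferase under TET-inducible ROR-gamma in CHO cells.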

[10] = target: Arylsulfatase A (Homo sapiens) (UniProt P15289); assay: qHTS screen for enhancers of Arylsulfatase A (ASA1): LOPAC Validation Assay (AID 720538); details: outcome: dose series up to 57.5 µM; further: 0% is about no effect
Summary of the method: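 SV40-transformed skin fibroblasts from an MLD patient (ASA-I179S) were treated with compounds for 48h at 37 degree C, then lysed with 0.5mM pNCS final substrate for 14h at room temperature; NaOH stop, fluorescence read (Ex=525 nm; Em=598 nm).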

[11] = qHTS for compounds that reverse cellular toxicity of Amyloid beta (A-beta) peptide in yeast: LOPAC Validation Assay (AID 720559);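 further: plate controls were DMSO for no effect and equimolar ferric chloride plus clioquinol rescue for full effect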
Summary of the method: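 Yeast cells expressing toxic A-beta were combined with pinned compounds in growth medium and incubated 48 hr at 30 C. Growth was read as absorbance at 600 nm and normalized to DMSO and to an equimolar FeCl3/clioquinol positive control.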

[12] = qHTS for Activators of Parkin Expression: LOPAC Validation Assay (NLuc Reporter) (AID 720572)
Summary of the method: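 Compound effects on Parkin promoter activity were measured as NanoLuc luminescence after 24 h at 37 C. The neuronal reporter line also carried FLuc, which was read first. LOPAC compounds were tested at 7 concentrations, with normalization to DMSO (0%) and positive control (100%).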

[13] = qHTS for Activators of Parkin Expression: LOPAC Validation Assay (FLuc Reporter) (AID 720573)
Summary of the method: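 Neuronal cell line stably carrying FLuc/NLuc coincidence reporter under Parkin promoter; cells plated 24 h, then compounds added in 7-point dose response for 24 h at 37 C. FLuc luminescence read; normalized to DMSO and positive control (100%).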

[14] = target: T1, Hexokinase-4 (Homo sapiens) + Glucokinase regulatory protein (Homo sapiens) (UniProt P35557+Q14397); assay: qHTS assay for inhibitors of recombinant human GCK-GKRP interaction: Diaphorase-coupled assay (AID 743205)
Summary of the method: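 GST-GCK (10 nM) with FLAG-GKRP (10 nM), 5 mM glucose and 0.4 mM ATP in pH 7.6 Hepes; compounds preincubated 20 min with substrate. G6PDH/diaphorase coupling converts resazurin to resorufin, read kinetically (ex 525/em 590 nm) for 30 min.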

[15] = target: T1, Hexokinase-4 (Homo sapiens) + Glucokinase regulatory protein (Homo sapiens); assay: qHTS assay for inhibitors of recombinant human GCK-GKRP interaction: ADP-Glo assay (AID 743206);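 further: plate controls were DMSO plus enzyme for no effect and no enzyme for full effect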
Summary of the method: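 Pin-transferred compounds meet a 15 nM GST-GCK/15 nM FLAG-GKRP/2 uM S6P mix (dispense concentrations). ATP is then added to 0.4 mM final with 5 mM glucose, and the reaction runs 60 min at room temperature. ADP is quantified luminescently.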

[16] = target: T1, Hexokinase-4 (Homo sapiens) + Glucokinase regulatory protein (Homo sapiens); assay: qHTS assay for inhibitors of recombinant human GCK-GKRP interaction: HTRF assay (AID 743207);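 further: 0% = DMSO with GCK present and -100% = DMSO wells lacking GCK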
Summary of the method: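 GST-GCK and FLAG-GKRP (5 nM each) were combined with 2 uM S6P in pH 7.1 Hepes/MgCl2/KCl/DTT buffer, then compound and anti-FLAG XL665/anti-GST K antibodies were added. After 60 min at room temperature, HTRF 665/615 nm emission was read.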

T1 sequence (P35557 whole entry, looked up): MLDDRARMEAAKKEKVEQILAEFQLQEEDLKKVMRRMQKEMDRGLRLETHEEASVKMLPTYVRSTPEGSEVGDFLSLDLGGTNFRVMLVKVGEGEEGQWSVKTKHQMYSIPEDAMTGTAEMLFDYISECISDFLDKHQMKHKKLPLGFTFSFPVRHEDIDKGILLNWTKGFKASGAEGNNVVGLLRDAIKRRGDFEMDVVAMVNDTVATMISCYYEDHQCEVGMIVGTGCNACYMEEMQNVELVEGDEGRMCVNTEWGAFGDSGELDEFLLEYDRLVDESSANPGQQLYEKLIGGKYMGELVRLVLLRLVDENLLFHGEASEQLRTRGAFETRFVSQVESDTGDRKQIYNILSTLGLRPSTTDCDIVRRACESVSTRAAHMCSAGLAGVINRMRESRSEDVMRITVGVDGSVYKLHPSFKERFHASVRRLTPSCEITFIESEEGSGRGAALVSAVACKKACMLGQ
T1 sequence (Q14397 whole entry, looked up): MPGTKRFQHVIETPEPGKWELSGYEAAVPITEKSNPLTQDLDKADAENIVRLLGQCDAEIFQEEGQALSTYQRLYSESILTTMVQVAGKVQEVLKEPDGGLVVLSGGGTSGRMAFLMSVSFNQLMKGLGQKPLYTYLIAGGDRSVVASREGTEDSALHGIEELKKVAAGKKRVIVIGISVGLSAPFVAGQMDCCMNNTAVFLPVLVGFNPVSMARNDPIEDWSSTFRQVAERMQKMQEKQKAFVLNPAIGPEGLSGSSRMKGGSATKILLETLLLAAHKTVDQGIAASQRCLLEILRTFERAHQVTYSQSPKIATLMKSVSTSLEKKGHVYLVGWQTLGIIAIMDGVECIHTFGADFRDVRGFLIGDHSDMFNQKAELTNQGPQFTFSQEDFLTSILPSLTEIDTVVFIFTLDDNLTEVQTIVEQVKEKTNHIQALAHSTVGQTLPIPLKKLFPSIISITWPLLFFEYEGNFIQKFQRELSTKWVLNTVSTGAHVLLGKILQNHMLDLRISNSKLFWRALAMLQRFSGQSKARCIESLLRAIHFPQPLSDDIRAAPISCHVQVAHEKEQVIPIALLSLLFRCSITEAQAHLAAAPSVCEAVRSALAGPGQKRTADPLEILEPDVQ
Peroxisome proliferator-activated receptor alpha (Homo sapiens), sequence (Q07869 whole entry, looked up): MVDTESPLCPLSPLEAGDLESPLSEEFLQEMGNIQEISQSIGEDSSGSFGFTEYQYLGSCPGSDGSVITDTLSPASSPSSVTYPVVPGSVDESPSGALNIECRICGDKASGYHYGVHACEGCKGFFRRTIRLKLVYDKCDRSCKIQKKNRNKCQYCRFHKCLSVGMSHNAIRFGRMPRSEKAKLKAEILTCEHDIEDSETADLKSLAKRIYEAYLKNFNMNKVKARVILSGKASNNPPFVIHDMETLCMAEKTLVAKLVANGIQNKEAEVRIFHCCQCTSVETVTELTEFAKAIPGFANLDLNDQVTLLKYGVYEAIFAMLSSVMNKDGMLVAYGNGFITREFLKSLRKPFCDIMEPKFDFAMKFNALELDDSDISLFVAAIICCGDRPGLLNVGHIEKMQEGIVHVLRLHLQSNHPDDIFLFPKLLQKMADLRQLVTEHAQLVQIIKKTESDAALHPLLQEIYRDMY
Nuclear receptor ROR-gamma (Homo sapiens), sequence (P51449 whole entry, looked up): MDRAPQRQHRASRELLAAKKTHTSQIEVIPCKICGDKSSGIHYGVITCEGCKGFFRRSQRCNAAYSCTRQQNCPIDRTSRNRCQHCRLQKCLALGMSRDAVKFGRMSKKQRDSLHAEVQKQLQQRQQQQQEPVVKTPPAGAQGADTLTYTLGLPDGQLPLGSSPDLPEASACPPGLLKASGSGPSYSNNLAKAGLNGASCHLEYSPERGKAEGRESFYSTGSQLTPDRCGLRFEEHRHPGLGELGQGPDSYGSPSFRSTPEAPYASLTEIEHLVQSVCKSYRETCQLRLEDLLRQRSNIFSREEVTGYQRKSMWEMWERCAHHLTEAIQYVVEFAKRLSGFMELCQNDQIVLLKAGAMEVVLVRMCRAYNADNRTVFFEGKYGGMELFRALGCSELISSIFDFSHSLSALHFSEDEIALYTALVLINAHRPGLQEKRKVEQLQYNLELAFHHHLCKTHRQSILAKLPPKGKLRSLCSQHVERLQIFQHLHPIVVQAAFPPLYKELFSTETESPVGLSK
Arylsulfatase A (Homo sapiens), sequence (P15289 whole entry, looked up): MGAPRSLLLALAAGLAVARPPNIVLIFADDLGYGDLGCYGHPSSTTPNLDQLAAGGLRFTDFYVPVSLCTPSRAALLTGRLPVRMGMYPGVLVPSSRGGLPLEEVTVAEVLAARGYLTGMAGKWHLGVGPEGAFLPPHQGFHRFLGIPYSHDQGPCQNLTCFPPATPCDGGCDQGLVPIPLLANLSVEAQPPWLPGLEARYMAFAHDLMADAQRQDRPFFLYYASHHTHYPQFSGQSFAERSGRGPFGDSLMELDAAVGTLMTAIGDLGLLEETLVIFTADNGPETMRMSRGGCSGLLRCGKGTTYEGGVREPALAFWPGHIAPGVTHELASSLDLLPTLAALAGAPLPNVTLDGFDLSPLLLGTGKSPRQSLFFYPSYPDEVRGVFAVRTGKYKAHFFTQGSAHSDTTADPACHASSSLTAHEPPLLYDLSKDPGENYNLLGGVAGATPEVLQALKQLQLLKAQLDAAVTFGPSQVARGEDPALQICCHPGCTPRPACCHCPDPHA

## C=CC(=O)NCNC(=O)C=C
[1]
  activation: 1.7% and 2.02%
[2]
  max response: -3.68% and -5.17%
[3]
  Potency: inactive
[4]
  Potency: inactive
[5]
  max response: 1.98% and -12.5%
[6]
  max response: 11%
[7]
  max response: 3.56% and -2.17%
[8]
  Potency: inactive

## Nc1ccc(Sc2ccc(N)cc2)cc1
[1]
  activation: 6.89% and 6.82%
[2]
  max response: -3.47% and -0.953%
[9]
  Potency: inactive
[3]
  Potency: inactive
[4]
  Potency: inactive
[5]
  max response: 10% and -10.9%
[7]
  max response: 1.17% and -4.98%
[8]
  Potency: inactive

## CN(C)[C@@H]1C(=O)C(C(N)=O)=C(O)[C@@]2(O)C(=O)C3=C(O)c4c(O)cccc4[C@@](C)(O)[C@H]3[C@H](O)[C@@H]12
[1]
  activation: 0.477% and 1.23% and -3.54%
[2]
  max response: -3.16% and 0.185% and -4.32%
[3]
  Potency: inactive
[4]
  Potency: inactive
[5]
  max response: -0.377% and -4.28% and 10.9%
[6]
  max response: -4.72% and -5.37%
[7]
  max response: -3.99% and -10.9% and -2.39%
[8]
  Potency: inactive

## CCO/N=C(\CC)C1=C(O)CC(c2c(C)cc(C)cc2C)CC1=O (configuration not stated)
[1]
  activation: -2.09%
[2]
  max response: -0.461%
[3]
  Potency: inactive
[5]
  max response: 1.75%
[6]
  max response: 13.9%
[7]
  max response: -20.6%
[8]
  Potency: inactive

## O=C(O)C(Cl)Cl
[1]
  activation: 3.85% and 0.254%
[2]
  max response: -0.693% and -4.76%
[9]
  Potency: inactive
[3]
  Potency: inactive
[5]
  max response: -10.5% and 2.18%
[6]
  max response: -4.42% and 4.64%
[7]
  max response: -7.67% and 1.66%
[8]
  Potency: inactive

## CN(C)NC(=O)CCC(=O)O
[1]
  activation: 0.139% and -1.5%
[2]
  max response: 0.401% and -4.12%
[9]
  Potency: inactive
[3]
  Potency: inactive
[4]
  Potency: inactive
[5]
  max response: -0.912% and -0.667%
[7]
  max response: 1.56% and -3.81%
[8]
  Potency: inactive

## Clc1cnc(Oc2ccc(Oc3ncc(Cl)cc3Cl)cc2)c(Cl)c1
[1]
  activation: 0.838%
[2]
  max response: 2.8%
[10]
  outcome: inactive
[11]
  outcome: inactive
[12]
  outcome: inactive
[13]
  outcome: inactive
[3]
  Potency: inactive
[5]
  max response: -6.15%
[14]
  outcome: inactive
[15]
  outcome: inactive
[16]
  outcome: inactive
[6]
  max response: 17.9%
[7]
  max response: -12.9%
[8]
  Potency: inactive

## Nc1ccc(Cl)cc1N
[1]
  Potency: 50.1 µM (active) and 39.8 µM (active)
[2]
  max response: -5.6% and -0.828%
[9]
  Potency: inactive
[4]
  Potency: inactive
[5]
  max response: -19.8%
[6]
  max response: -15.5%
[7]
  max response: -8.79% and -16.5%
[8]
  Potency: inactive

## O=[N+]([O-])c1c2ccccc2cc2ccccc12
[1]
  activation: 10%
[2]
  max response: 5.89%
[9]
  Potency: inactive
[4]
  Potency: inactive
[5]
  max response: -1.85%
[6]
  max response: -7.57%
[7]
  max response: -0.948%
[8]
  Potency: inactive

## O=C(Nc1ccccc1-c1ccc(Cl)cc1)c1cccnc1Cl
[1]
  activation: 0.984%
[2]
  max response: 0.0876%
[3]
  Potency: inactive
[5]
  max response: -1.23%
[6]
  max response: 10.9%
[7]
  max response: -25.4%
[8]
  Potency: inactive

## O=S(=O)(c1ccc(Cl)cc1)c1ccc(Cl)cc1
[1]
  activation: -0.947% and -1.11% and 1.55%
[2]
  max response: 2.6% and -3.68% and -3.44%
[9]
  Potency: inactive
[3]
  Potency: inactive
[4]
  Potency: inactive
[5]
  max response: -11% and -26.7% and -18.8%
[6]
  max response: -16%
[7]
  max response: -6.49% and -9.97% and -17.8%
[8]
  Potency: inactive

## O=S(=O)(O)C(F)(F)C(F)(F)C(F)(F)C(F)(F)C(F)(F)C(F)(F)C(F)(F)C(F)(F)F
[1]
  activation: 1.49% and 0.543%
[2]
  max response: -0.394% and 4.02%
[3]
  Potency: inactive
[5]
  max response: 2.35% and -3.55%
[6]
  max response: -9.5%
[7]
  max response: -7.88% and -13.4%
[8]
  Potency: inactive

## c1cc2ccc3cccc4ccc(c1)c2c34
[1]
  activation: -0.0456% and 4.28%
[2]
  max response: -3.14% and -4.98%
[9]
  Potency: inactive
[3]
  Potency: inactive
[4]
  Potency: inactive
[5]
  max response: -6.01% and -15.3%
[7]
  max response: -10.7% and -22.9%
[8]
  Potency: inactive

## CS(=O)(=O)c1ccc(C(=O)C2C(=O)CCCC2=O)c([N+](=O)[O-])c1
[1]
  activation: 3.32%
[2]
  max response: -3.08%
[3]
  Potency: inactive
[5]
  max response: -7.62%
[6]
  max response: -23.2%
[7]
  max response: -4.44%
[8]
  Potency: inactive

## O=C(O)COc1nc(Cl)c(Cl)cc1Cl
[1]
  activation: 0.732%
[2]
  max response: -3.53%
[3]
  Potency: inactive
[5]
  max response: -15.1%
[6]
  max response: 14.5%
[7]
  max response: -10.3%
[8]
  Potency: inactive
